Inconclusive results are not listed. The source made the active and inactive calls. Unless noted, calls follow the shape of the dose curve; as a rule, active = well fitted curve in the direction sought with a large enough effect in the repeat runs; inconclusive = weak or mixed curves; inactive = no such curve, though single readings can be large; an effect the other way counts as inactive or inconclusive.
Experiments:
[1] = target: Aryl hydrocarbon receptor (Homo sapiens) (UniProt P35869); test: qHTS assay to identify small molecule that activate the aryl hydrocarbon receptor (AhR) signaling pathway (AID 743085);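 also: HG2L7.5c1 human HepG2 liver cells with stably integrated DRE-driven firefly reporter; series mostly up to about 70 µM; nearly all actives have a fitted effect of over 15% in size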
Procedure, shortened: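 Measured in HG2L7.5c1 cells: CellTiter-Fluor signal (30 min incubation, 37C) for viability, then luciferase luminescence (30 min, room temperature). Compound contact time was 24 h at 37C, following a 5 h pre-incubation.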

[2] = qHTS assay to identify small molecule that activate the aryl hydrocarbon receptor (AhR) signaling pathway - cell viability counter screen (AID 743086);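 also: HepG2 liver cells carrying the AhR DRE luciferase reporter; series mostly up to about 70 µM; nearly all actives have a fitted effect of over 45% in size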
Procedure, shortened: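 HepG2-AhR-luc (HG2L7.5c1) cells, 4000/well, were preincubated 5 h at 37C, exposed to compound in qHTS format for 24 hr at 37C, then given CellTiter-Fluor for 30 min; viability was read as fluorescence in the reporter wells.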

[3] = target: Peroxisome proliferator-activated receptor gamma (Homo sapiens) (UniProt P37231); test: qHTS assay to identify small molecule agonists of the peroxisome proliferator-activated receptor gamma (PPARg) signaling pathway (AID 743094; active = well fitted activation curve with a large enough effect in the signal ratio in the repeat runs, not every such curve was filed as active; the % refers to the signal ratio)
Procedure, shortened: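 HEK293H PPARg-bla cells, 5 h settle at 37C/5% CO2; compound (DMSO) 17 h, 37C; B/G FRET substrate 1 h RT; fluorescence intensity read-out. qHTS format.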

[4] = target: Peroxisome proliferator-activated receptor gamma (Homo sapiens) (UniProt P37231); test: qHTS assay to identify small molecule antagonists of the peroxisome proliferator-activated receptor gamma (PPARg) signaling pathway (AID 743191; calls by dose curve; also: series mostly up to about 63 µM; nearly all actives have a fitted effect of over 30% in size)
Procedure, shortened: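 GeneBLAzer PPARg UAS-bla HEK293H cells carrying a UAS-driven beta-lactamase reporter were plated at 3000 cells/well, preincubated 5 h at 37C, then given compound for 17 h at 37C; LiveBLAzer B/G FRET substrate was read after 1 h at room temperature.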

[5] = qHTS assay to identify small molecule antagonists of the peroxisome proliferator-activated receptor gamma (PPARg) signaling pathway - cell viability counter screen (AID 743194); also: nearly all actives have a fitted effect of over 55% in size
Procedure, shortened: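 PPARg-UAS-bla HEK293H cells were plated, rested 5 h at 37 C, then treated with compounds plus rosiglitazone (50 nM final) for 17 h at 37 C; viability was then read by CellTiter-Glo luminescence after 30 min at room temperature.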

[6] = qHTS assay for small molecule agonists of the antioxidant response element (ARE) signaling pathway (AID 743202; active = well fitted activation curve with a large enough effect in the signal ratio in the repeat runs, not every such curve was filed as active; the % refers to the signal ratio)
Procedure, shortened: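 Following a 16 h, 37 C exposure of reporter HepG2 cells (ARE-driven beta-lactamase, 2,000 cells/well) to compounds, FRET substrate was applied for 2 h at room temperature and fluorescence intensity recorded.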

[7] = qHTS assay for small molecule agonists of the antioxidant response element (ARE) signaling pathway - cell viability counter screen (AID 743203; calls by dose curve; also: nearly all actives have a fitted effect of over 55% in size)
Procedure, shortened: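 Luminescence read-out (CellTiter-Glo, 30 min at room temperature) measured cell viability in the same wells as the ARE beta-lactamase reporter. HepG2 ARE-bla cells were treated with compounds for 16 hrs at 37C/5% CO2.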

[8] = qHTS assay for small molecule activators of the heat shock response signaling pathway - cell viability counter screen (AID 743209); also: nearly all actives have a fitted effect of over 50% in size
Procedure, shortened: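 HSE-bla HeLa; 1500 cells/well; overnight 37 C, 5% CO2; compound 5 h 37 C; LiveBLAzer B/G substrate 2.5 h RT; CellTiter-Glo 30 min RT; luminescence.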

[9] = qHTS assay for small molecule activators of the heat shock response signaling pathway (AID 743210; active = well fitted activation curve with a large enough effect in the signal ratio in the repeat runs, with a control signal flat, not every such curve was filed as active; the % refers to the signal ratio; also: series mostly up to about 63 µM)
Procedure, shortened: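 Heat shock element–beta-lactamase HeLa reporter cells; qHTS with compounds for 5 h at 37 C; detection by FRET substrate fluorescence after 2.5 h at RT.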

[10] = qHTS assay to identify small molecule agonists of the peroxisome proliferator-activated receptor delta (PPARd) signaling pathway - cell viability counter screen (AID 743211); also: nearly all actives have a fitted effect of over 55% in size
Procedure, shortened: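 Following 5 h plating at 37 C and 5% CO2, PPARd UAS-bla HEK293H cells took up test compounds for 17 h. Viability was quantified by luminescence 30 min after CellTiter-Glo addition at room temperature.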

[11] = qHTS assay to identify small molecule antagonists of the peroxisome proliferator-activated receptor delta (PPARd) signaling pathway - cell viability counter screen (AID 743213); also: nearly all actives have a fitted effect of over 50% in size
Procedure, shortened: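 Same-well viability: cells pre-incubated 5 h, dosed with compound plus 300 nM L165041, kept 17 h at 37 C, FRET substrate 2 h RT, then CellTiter-Glo 30 min RT and luminescence.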

[12] = qHTS assay to identify small molecule agonists of the farnesoid-X-receptor (FXR) signaling pathway - cell viability counter screen (AID 743218); also: nearly all actives have a fitted effect of over 45% in size
Procedure, shortened: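 Luminescence from CellTiter-Glo, read after 30 min at RT, reports viability of GeneBLAzer FXR-UAS-bla HEK 293T cells treated 16 h with compounds in the wells used for the beta-lactamase reporter.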

[13] = qHTS assay to identify small molecule antagonists of the farnesoid-X-receptor (FXR) signaling pathway - cell viability counter screen (AID 743221; active = well fitted cell-killing curve with a large enough effect in the repeat runs, not every such curve was filed as active; also: nearly all actives have a fitted effect of over 50% in size)
Procedure, shortened: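 Compound effects on cell number were measured as CellTiter-Glo luminescence in HEK 293T cells expressing FXR-UAS-bla, after 16 h at 37 C with 50 uM CDCA (final).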

[14] = target: Vitamin D3 receptor (Homo sapiens) (UniProt P11473); test: qHTS assay to identify small molecule agonists of the vitamin D receptor (VDR) signaling pathway (AID 743222; calls by dose curve)
Procedure, shortened: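 Beta-lactamase reporter readout (LiveBLAzer B/G FRET, 2 h RT) in VDR-bla cells after 16 h compound treatment at 37C, 5% CO2; cells pre-incubated 4 h before pin transfer of DMSO solutions.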

[15] = target: Vitamin D3 receptor (Homo sapiens) (UniProt P11473); test: qHTS assay to identify small molecule antagonists of the vitamin D receptor (VDR) signaling pathway (AID 743223; active = well fitted inhibition curve with a large enough effect in the signal ratio in the repeat runs, not every such curve was filed as active; the % refers to the signal ratio)
Procedure, shortened: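 Beta-lactamase activity in VDR-bla cells is measured by FRET substrate fluorescence (2 h, room temperature) after cells spend 16 h at 37C with test compound and 3 nM final 1alpha,25-dihydroxyvitamin D3.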

[16] = qHTS assay to identify small molecule agonists of the vitamin D receptor (VDR) signaling pathway - cell viability counter screen (AID 743224); also: series mostly up to about 63 µM; nearly all actives have a fitted effect of over 50% in size
Procedure, shortened: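 Cytotoxicity counter screen: VDR-bla cells, 16 h compound exposure at 37C, 5% CO2; CellTiter-Glo luminescence, 30 min RT, same wells as bla read.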

[17] = target: Peroxisome proliferator-activated receptor delta (Homo sapiens) (UniProt Q03181); test: qHTS assay to identify small molecule agonists of the peroxisome proliferator-activated receptor delta (PPARd) signaling pathway (AID 743212; calls by dose curve)
Procedure, shortened: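 Beta-lactamase reporter read by fluorescence (LiveBLAzer B/G FRET, 2 h, room temperature). Test agents, in DMSO, incubated at 37 C with PPARd-bla HEK293H cells.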

[18] = target: Peroxisome proliferator-activated receptor delta (Homo sapiens) (UniProt Q03181); test: qHTS assay to identify small molecule antagonists of the peroxisome proliferator-activated receptor delta (PPARd) signaling pathway (AID 743215; active = well fitted inhibition curve with a large enough effect in the signal ratio in the repeat runs, not every such curve was filed as active; the % refers to the signal ratio;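 also: cells stimulated with agonist L165041 at 300 nM final during compound exposure; series mostly up to about 62 µM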)
Procedure, shortened: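 HEK293H GeneBLAzer PPARd UAS-bla reporter cells; cpd + L165041 300 nM final, 17 h 37 C; LiveBLAzer B/G FRET substrate 2 h RT; fluorescence intensity read-out. Antagonist mode.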

[19] = target: Bile acid receptor (Homo sapiens) (UniProt Q96RI1); test: qHTS assay to identify small molecule antagonists of the farnesoid-X-receptor (FXR) signaling pathway (AID 743217; active = well fitted inhibition curve with a large enough effect in the signal ratio in the repeat runs, not every such curve was filed as active; the % refers to the signal ratio)
Procedure, shortened: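 Read-out: beta-lactamase FRET fluorescence (LiveBLAzer B/G substrate, 2 h, room temperature) in GeneBLAzer FXR-UAS-bla HEK 293T cells. Compounds were co-dosed with 50 uM chenodeoxycholic acid (final) and incubated 16 h at 37 °C.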

[20] = target: Bile acid receptor (Homo sapiens) (UniProt Q96RI1); test: qHTS assay to identify small molecule agonists of the farnesoid-X-receptor (FXR) signaling pathway (AID 743220; active = well fitted activation curve with a large enough effect in the signal ratio in the repeat runs, not every such curve was filed as active; the % refers to the signal ratio)
Procedure, shortened: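 FXR-UAS-bla HEK 293T cells carrying a UAS-driven beta-lactamase reporter were plated for 5 h at 37C/5% CO2, then exposed to DMSO-dissolved Tox21 10K compounds for 16 h at 37C. A LiveBLAzer B/G FRET substrate was loaded for 2 h at room temperature before fluorescence reading.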

Measured: Potency

Chain of Bile acid receptor (Homo sapiens) (Q96RI1 whole entry, looked up): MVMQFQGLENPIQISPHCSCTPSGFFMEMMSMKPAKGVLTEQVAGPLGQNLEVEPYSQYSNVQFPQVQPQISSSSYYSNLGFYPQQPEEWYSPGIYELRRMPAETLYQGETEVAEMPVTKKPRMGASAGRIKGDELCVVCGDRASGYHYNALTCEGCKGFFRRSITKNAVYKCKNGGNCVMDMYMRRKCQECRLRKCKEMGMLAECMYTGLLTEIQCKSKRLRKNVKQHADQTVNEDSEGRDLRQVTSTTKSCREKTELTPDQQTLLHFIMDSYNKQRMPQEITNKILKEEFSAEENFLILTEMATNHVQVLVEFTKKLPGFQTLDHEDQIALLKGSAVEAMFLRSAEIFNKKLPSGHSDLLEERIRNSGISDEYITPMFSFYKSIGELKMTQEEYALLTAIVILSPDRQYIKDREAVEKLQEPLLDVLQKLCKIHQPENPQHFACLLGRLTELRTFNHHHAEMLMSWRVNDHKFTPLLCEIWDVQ
Chain of Peroxisome proliferator-activated receptor delta (Homo sapiens) (Q03181 whole entry, looked up): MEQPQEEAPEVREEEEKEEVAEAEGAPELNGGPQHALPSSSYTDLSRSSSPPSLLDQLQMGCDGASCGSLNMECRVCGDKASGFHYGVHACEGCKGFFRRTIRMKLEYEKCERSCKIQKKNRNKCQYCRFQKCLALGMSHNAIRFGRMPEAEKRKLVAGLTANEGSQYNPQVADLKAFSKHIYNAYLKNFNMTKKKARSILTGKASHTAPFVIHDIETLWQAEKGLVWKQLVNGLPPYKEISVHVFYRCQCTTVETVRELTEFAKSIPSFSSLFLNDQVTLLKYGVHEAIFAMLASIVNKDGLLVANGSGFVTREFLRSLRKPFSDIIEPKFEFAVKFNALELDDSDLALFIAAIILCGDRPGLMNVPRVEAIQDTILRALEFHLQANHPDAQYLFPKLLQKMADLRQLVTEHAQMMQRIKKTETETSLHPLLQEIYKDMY
Chain of Aryl hydrocarbon receptor (Homo sapiens) (P35869 whole entry, looked up): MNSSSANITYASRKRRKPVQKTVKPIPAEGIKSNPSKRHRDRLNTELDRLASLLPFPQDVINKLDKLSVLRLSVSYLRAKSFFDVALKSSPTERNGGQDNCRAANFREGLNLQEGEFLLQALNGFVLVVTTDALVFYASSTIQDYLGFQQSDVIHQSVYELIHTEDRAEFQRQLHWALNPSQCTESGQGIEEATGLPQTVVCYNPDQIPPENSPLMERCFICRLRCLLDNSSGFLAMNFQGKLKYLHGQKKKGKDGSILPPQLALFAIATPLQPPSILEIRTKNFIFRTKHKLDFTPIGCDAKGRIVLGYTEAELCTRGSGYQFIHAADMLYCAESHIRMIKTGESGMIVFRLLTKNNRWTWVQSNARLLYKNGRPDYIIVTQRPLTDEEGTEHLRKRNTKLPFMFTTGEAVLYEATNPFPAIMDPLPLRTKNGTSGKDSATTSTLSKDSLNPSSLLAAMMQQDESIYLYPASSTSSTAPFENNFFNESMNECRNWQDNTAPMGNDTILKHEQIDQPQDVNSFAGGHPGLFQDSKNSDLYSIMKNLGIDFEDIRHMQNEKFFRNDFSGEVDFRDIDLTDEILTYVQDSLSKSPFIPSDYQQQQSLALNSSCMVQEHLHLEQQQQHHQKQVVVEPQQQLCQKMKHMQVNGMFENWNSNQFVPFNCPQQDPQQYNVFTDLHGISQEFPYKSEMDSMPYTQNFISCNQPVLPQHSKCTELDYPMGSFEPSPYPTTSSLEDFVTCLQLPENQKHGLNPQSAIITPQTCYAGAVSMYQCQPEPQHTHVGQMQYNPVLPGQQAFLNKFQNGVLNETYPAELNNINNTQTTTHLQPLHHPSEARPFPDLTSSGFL
Chain of Vitamin D3 receptor (Homo sapiens) (P11473 whole entry, looked up): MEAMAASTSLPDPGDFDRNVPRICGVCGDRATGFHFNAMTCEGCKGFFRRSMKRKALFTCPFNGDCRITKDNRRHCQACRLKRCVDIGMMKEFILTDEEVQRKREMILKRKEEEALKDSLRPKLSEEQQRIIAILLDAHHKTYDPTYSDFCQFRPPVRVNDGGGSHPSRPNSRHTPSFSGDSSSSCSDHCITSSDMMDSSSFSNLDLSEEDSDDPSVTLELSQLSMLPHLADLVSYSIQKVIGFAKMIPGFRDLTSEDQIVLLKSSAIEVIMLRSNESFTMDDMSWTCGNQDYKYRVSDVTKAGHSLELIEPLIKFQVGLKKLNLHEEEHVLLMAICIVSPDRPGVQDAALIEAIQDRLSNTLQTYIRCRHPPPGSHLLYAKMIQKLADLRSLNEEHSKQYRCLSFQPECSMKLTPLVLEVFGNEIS
Chain of Peroxisome proliferator-activated receptor gamma (Homo sapiens) (P37231 whole entry, looked up): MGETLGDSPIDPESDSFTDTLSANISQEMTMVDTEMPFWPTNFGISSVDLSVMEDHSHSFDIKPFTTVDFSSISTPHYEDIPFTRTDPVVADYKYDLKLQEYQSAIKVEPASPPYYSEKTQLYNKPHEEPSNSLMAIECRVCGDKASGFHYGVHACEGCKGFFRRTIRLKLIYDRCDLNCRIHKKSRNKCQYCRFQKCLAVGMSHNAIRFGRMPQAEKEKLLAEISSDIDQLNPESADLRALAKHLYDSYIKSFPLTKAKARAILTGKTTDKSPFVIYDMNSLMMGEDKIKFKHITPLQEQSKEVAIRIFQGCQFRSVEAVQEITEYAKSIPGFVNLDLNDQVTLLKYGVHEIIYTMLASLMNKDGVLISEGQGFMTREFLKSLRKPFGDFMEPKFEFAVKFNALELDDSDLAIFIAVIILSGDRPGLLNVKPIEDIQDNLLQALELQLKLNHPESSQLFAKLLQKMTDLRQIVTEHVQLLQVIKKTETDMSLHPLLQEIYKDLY

O=C(O)CNC(=O)CNC(=O)CNC(=O)CSC(=O)c1ccccc1
not listed: [17] | [18] | [19] | [20]
inactive: all other assays above

Cc1cc(C)c(C(=O)O)c(C)c1
not listed: [10] | [13] | [14] | [15] | [17] | [18] | [19] | [20]
inactive: all other assays above

C/C=C(\C)C(C)=O
not listed: [9] | [14] | [15] | [19] | [20]
inactive: all other assays above

OCC1(CO)COCOC1
not listed: [9] | [11] | [14] | [15]
inactive: all other assays above

CCCCCCCCCCCCCBr
not listed: [8] | [14] | [15]
inactive: all other assays above

Cc1c(Cl)cccc1Cl
not listed: [11] | [17] | [18] | [19] | [20]
inactive: all other assays above

C=C(C)c1cccc(C(C)(C)N=C=O)c1
not listed: [13] | [17] | [18] | [19] | [20]
inactive: all other assays above

CC(=O)OC1CCCCC1C(C)(C)C (stereo unspecified)
not listed: [9] | [11] | [18] | [19] | [20]
inactive: all other assays above

CCC(C)C(=O)OCCc1ccccc1 (stereo unspecified)
not listed: [10] | [13] | [14] | [15] | [19]
inactive: all other assays above

Cc1ccc(N)cc1S(=O)(=O)O
not listed: [10] | [15]
inactive: all other assays above

CN1C[C@@H]2C[C@H]1CN2c1cc2c(cc1F)c(=O)c(C(=O)O)cn2C1CC1
not listed: [9]
inactive: all other assays above

CC(C)=CCC[C@@](C)(O)[C@H]1CC=C(C)CC1
not listed: [9] | [13] | [18] | [19] | [20]
inactive: all other assays above

CO[C@@]1(NC(=O)Cc2cccs2)C(=O)N2C(C(=O)O)=C(COC(N)=O)CS[C@@H]21
not listed: [9] | [11] | [14] | [15] | [17] | [18] | [19] | [20]
inactive: all other assays above

Cc1ncc([N+](=O)[O-])n1CC(C)O (stereo unspecified)
not listed: [16] | [18] | [19] | [20]
inactive: all other assays above

O=C(O)c1cc2ccccc2nc1C(=O)O
not listed: [11] | [16]
inactive: all other assays above

NCc1ccc(S(N)(=O)=O)cc1
inactive: all assays above

CCCCC1CCC(O)CC1 (stereo unspecified)
not listed: [9] | [12] | [16]
inactive: all other assays above

From PubChem BioAssay (Tox21)
